# Only some compounds are listed: those with a hit (about 21% of all), similar ones and a draw of the others.
# ClpP mod: qHTS Assay for Activators of ClpP; purified B. subtilis ClpP, FRET peptide cleavage, 20 min; Potency, µM (highest dose often 57.5 µM), inactives show at the top dose activity change, negative = active; 340,000 compounds, 1.9% hits; ATP-dependent Clp protease proteolytic subunit (Bacillus subtilis (strain 168)), P80244; active = well fitted falling curve with a large enough effect; inconclusive = small, poorly fitted or top-dose-only effect; inactive = no such curve, though single readings can be large or run the other way; note: potency is the fitted concentration of half-maximal effect; the source files actives as falling curves though it sought activators and does not explain the sign; nearly all actives have a fitted effect of over 65% in size
# Target sequence (P80244 whole entry, looked up): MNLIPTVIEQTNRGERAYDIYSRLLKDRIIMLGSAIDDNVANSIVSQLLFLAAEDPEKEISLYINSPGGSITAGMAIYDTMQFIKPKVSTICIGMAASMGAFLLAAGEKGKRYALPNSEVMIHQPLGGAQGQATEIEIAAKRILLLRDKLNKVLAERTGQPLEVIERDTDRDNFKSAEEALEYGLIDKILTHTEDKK
#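 Buffer: 100 mM Tris/HCl pH8, 100 mM KCl, 0.05% low protease BSA, 2.5% glycerol, 0.01% Tween-20. ClpP 10 microg/mL final; 20 min RT; delta FRET normalized to ADEP and DMSO controls.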
# DRD3 agonist: activates the human D3 dopamine receptor; 410,000 compounds, 0.58% hits; P35462; D3R DiscoveRx beta-arrestin cells, luminescence, 90 min; max activation, %; in the data active = max activation above about 30%; note: 0% is about no effect
#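 Agonist mode: compounds and dopamine controls were applied to plated cells for 90 min at 37 degrees C after an overnight attachment at 1500 cells/well. Luminescent read-out followed 30 - 60 minutes at room temperature with DiscoveRx detection reagent.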
# DT40 TDP1 CPT: DT40-hTDP1 cell growth loss with CPT. chicken DT40 Tdp1-/-;hTDP1 cells + 20 nM CPT, ATP luminescence, 48 h. Potency, µM (series often up to 46.2 µM), without a hit: at the highest dose activity change, negative = growth inhibition, hits mostly inhibitors. 420,000 compounds, 12% hits. AID 686979; note: potency is the fitted concentration of half-maximal effect; % is set by controls: 0 for no effect and ±100 for the full control effect; nearly all actives have a fitted effect of over 55% in size
#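 Cell growth measured by CellTiter-Glo luminescence after a minimum 48 h, 37 C compound exposure with 20 nM CPT in Tdp1-knockout DT40 cells stably expressing hTDP1, seeded 400/well; qHTS titration format.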
# D3 antag: D3 dopamine receptor (human) antagonism; P35462; D3R cells, DiscoveRx beta-arrestin luminescence, antagonist mode; hits give low values; max response, negative = inhibition, %; 360,000 compounds, 2.5% hits; in the data active = max response below about -50%; inconclusive = no clear call, values can overlap the other calls; note: % is set by controls: 0 for no effect and ±100 for the full control effect
#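 Cells expressing the human receptor were seeded at 1500 cells/well, incubated overnight at 37 degrees C in 5% CO2, then exposed to library compounds with dopamine controls for 90 minutes at 37 degrees C before luminescent detection.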
# IL-1B inflam inh: inhibitors of inflammasome signaling (IL-1 beta secretion). THP-1 LPS/ATP IL-1B secretion, AlphaLISA, 16 h; hits give low values. 360,000 compounds, 4.7% hits. activity change, % at 57.5 µM; in the data active = activity change below about -50%; inconclusive = mostly about -30% to -49%; note: % is set by controls: 0 for no effect and ±100 for the full control effect
#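 THP-1 cells pretreated 1 hr with compounds (up to 57.5 uM final), then stimulated with LPS (250 ng/mL final) plus ATP (1.25 mM final); secreted IL-1B measured by AlphaLISA after 16 hr, decreased signal indicating inhibition.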
# DT40 TDP1 no CPT: qHTS for Inhibitors of human tyrosyl-DNA phosphodiesterase 1 (TDP1): qHTS in cells in absence of CPT | 420,000 compounds, 15% hits | DT40 Tdp1-/- hTDP1 cells, no CPT, ATP luminescence, 48 h | Potency, µM (highest dose often 46.2 µM), inactives show at the highest dose activity change, negative = growth inhibition, hits mostly inhibitors; note: potency is the fitted concentration of half-maximal effect; % is set by controls: 0 for no effect and ±100 for the full control effect; nearly all actives have a fitted effect of over 55% in size
#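 Stably hTDP1-transfected Tdp1-null chicken DT40 cells were treated with library compounds minus camptothecin and grown for at least 48 hr at 37 °C, after which cellular ATP was quantified by luminescence.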
# * marks the source's active call; other numbers are inactive results; i = inactive; ? = inconclusive; / = not tested or not shown. Unless noted, calls come from the whole dose curve; as a rule, active = well fitted inhibition curve with a large enough effect; inconclusive = small, poorly fitted or top-dose-only effect; inactive = flat fitted curve, though single readings scatter.
SMILES,ClpP mod,DRD3 agonist,DT40 TDP1 CPT,D3 antag,IL-1B inflam inh,DT40 TDP1 no CPT
CCOc1ccccc1NC(=O)C(OC(=O)c1ccc(CC)cc1)c1ccccc1 (configuration not stated),-2%,-21,16µM*,16,4,?
CC(C)(C)C(=O)Nc1ccc(-c2nnc3n2CCCCC3)cc1,-1%,-2,-3%,2,12,4%
OC/C(Br)=C(\Br)CO,0%,10,5%,-17,21,1%
CCCN(CCC)c1ccc(/C=C/c2ccc3cc(OCC)ccc3n2)cc1,11%,0,?,12,3,23µM*
O=C(NC1CCCCC1)NS(=O)(=O)c1ccc2c(c1)CCC2,1%,3,-11%,6,8,-17%
CCN(c1ccc(C)cc1C)S(=O)(=O)c1nnc(NC(=O)c2ccccc2OC)s1,-26%,-11,?,/,/,16µM*
CCOc1ccc(Br)cc1C(=O)Nc1ccc(C(=O)NCC(C)C)cc1,-2%,-13,10µM*,-4,-13,?
O=C(c1ccc(S(=O)(=O)N2CCOCC2)cc1)N1CCOCC1,/,-18,-15%,0,4,7%
Cc1ccc(Cc2nc3ccccc3nc2SCC(=O)Nc2ccc3c(c2)OCO3)cc1,-1%,0,?,/,/,?
COc1ccc2[nH]c(C)c(CCNC(=S)Nc3ccc(C)cc3)c2c1,-1%,1,18µM*,-19,-26,?
CN(C)S(=O)(=O)c1ccc(NC(=O)CN2C(=O)NC3(CCCC3)C2=O)cc1,/,0,-11%,12,10,-10%
CCCCCCCCN1C(=O)[C@H](CC(=O)NCc2cccc3ccccc23)C[C@@]2(C(=O)OCC)CCC=C12,-8%,5,?,13,?,21µM*
CC(=O)c1ccc(N2CCN(c3ccc(S(=O)(=O)N4CCN(C)CC4)cn3)CC2)cc1,-4%,-4,-33%,10,35,-36%
CC(Oc1ccc2ccc(=O)oc2c1)C(=O)NC1CCN(Cc2ccccc2)CC1 (configuration not stated),5%,0,-3%,-17,-14,-4%
CC1CCc2nc(-c3cc4c(ccc5ccccc54)oc3=O)sc2C1 (configuration not stated),?,/,9%,/,/,-16%
CCC1=Nc2cc(C(=O)NCC3CCCO3)ccc2Sc2ccc(Br)cc21 (configuration not stated),-2%,-1,3.7µM*,-15,101,3.3µM*
COc1cccc(C(=O)NC2CC(C)(C)Cc3c2cnn3-c2cccc(F)c2)c1OC (configuration not stated),14µM*,-7,23µM*,7,i,18µM*
NNC(=O)c1cccc(Cn2cc(Br)c([N+](=O)[O-])n2)c1,1%,-3,?,1,-17,?
O=C(O)CSc1nnc(-c2ccncc2)n1-c1ccc(Cl)cc1,-7%,-1,12%,-9,16,-10%
COc1ccc(CN(C(=O)CSc2nnc(-c3ccc(F)cc3)o2)c2ccc(F)cc2)cc1,-3%,21,23µM*,24,-18,21µM*
Cc1cc(O)c(C(C)C)cc1N=Cc1cc([N+](=O)[O-])ccc1O,-2%,-17,23µM*,?,2,16µM*
Cc1ccc(S(=O)(=O)N2CCN(C(=O)c3ccccc3)CC2)cc1,-2%,0,-26%,25,?,-1%
